Experimental findings from PubChem BioAssay (NCI) are described below.

Experiment [1] is described as follows: NCI Yeast Anticancer Drug Screen. Data for the rad50 strain (AID 155).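 Also: 0% = growth of vehicle-only cultures of the same strain.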 As to conditions: S. cerevisiae rad50 strain growth inhibition; at 50.0 µM; stronger effect = higher value. In short, it runs like this:
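DNA repair mutant yeast, compound exposure, growth read-out; inhibition is taken relative to vehicle.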

A short description of experiment [2]: NCI Yeast Anticancer Drug Screen. Data for the mec2-1 strain (AID 157). As to conditions: S. cerevisiae mec2-1 strain, at 50.0 µM, stronger effect = higher value. Put shortly: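 Cells of the genetically defined mec2-1 yeast strain are incubated with test compound. Inhibition of growth is calculated against vehicle-treated controls.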
Experiment [3] can be described thus: NCI Yeast Anticancer Drug Screen. Data for the sgs1 mgt1 strain (AID 161).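 Also: 0% = growth of cultures given vehicle only.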 The following applies: S. cerevisiae sgs1 mgt1 strain, at 50.0 µM, stronger effect = higher value. In short, it runs like this:
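Inhibition of yeast growth, normalised to vehicle-treated controls, is reported for a strain bearing genetic alterations in DNA damage repair.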

Experiment [4] is described as follows: NCI Yeast Anticancer Drug Screen. Data for the cln2 rad14 strain (AID 165).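 Also: 0% = growth equal to vehicle treated cultures.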 The following applies: S. cerevisiae cln2 rad14 strain, at 50.0 µM, stronger effect = higher value. In short, it runs like this:
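The screen exposed genetically defined yeast (cln2 rad14) to test compounds and scored growth inhibition relative to vehicle-treated controls.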

Experiment [5] can be described thus: NCI Yeast Anticancer Drug Screen. Data for the bub3 strain (AID 167). The following applies: S. cerevisiae bub3 mutant strain, at 50.0 µM, stronger effect = higher value. In short, it runs like this:
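In this screen, a yeast mutant lacking normal mitotic checkpoint function is challenged with compound. Relative growth versus vehicle gives the inhibition value.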

Experiment [6] in a line: NCI Yeast Anticancer Drug Screen. Data for the mlh1 rad18 strain (AID 175). As to conditions: S. cerevisiae mlh1 rad18 strain growth inhibition; at 50.0 µM; stronger effect = higher value. In short, it runs like this:
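Compound-treated yeast growth, normalised to vehicle controls. Strain bears defined DNA repair mutations.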

The panel holds about 79,000 compounds, 15% with a hit somewhere; the sample as a whole holds those more often. Values without a mark were called inactive. Active and inactive are the calls of the source. Rule as the data show it: active = growth inhibition above about 70%; inactive = the rest. Where a SMILES comes first, the peptide text is derived from it. [ ]: non-standard residue; d: D form. The star is where a group is joined. ξ: configuration not given here. X14 = COC1=CC(=O)N(C(=O)C(O*)C(C)C)C1Cc1ccccc1; ξNMe2Val = CC(C)C(C(=O)*)N(C)C; NMeV = CN[CH](C(=O)O)C(C)C

Consider `Cn1c2c(c3ccccc31)CCN1OCC=C[C@@H](C(=O)O)[C@@H]21`, for which the growth inhibition was -8.3% in experiment [1]; 3.15% in experiment [2]; -6.3% in experiment [3]; 5.55% in experiment [4]; 42.3% in experiment [5]; -8.85% in experiment [6].

As for `NCCCC(N)P(=O)(O)O` (stereo unspecified), the growth inhibition in experiment [1] was 12.3%; in experiment [2], -1.6%; in experiment [3] it was 2.6%; in experiment [4] it was -106%; in experiment [5], 1%; in experiment [6], 5.55%.

Consider `O=c1sc2ccccc2n1CC1CS1` (stereo unspecified), for which the growth inhibition was 22.4% in experiment [1]; -10.1% in experiment [2]; -8.75% in experiment [3]; 5.25% in experiment [4]; -27.1% in experiment [5]; -0.25% in experiment [6].

In the case of `CSc1ccc([As](=O)(O)O)cc1`, the growth inhibition is 15.2% in experiment [1]; 4.45% in experiment [2]; 30.9% in experiment [3]; 24.3% in experiment [4]; -18.1% in experiment [5]; 46.5% in experiment [6].

With `CC(N)Cc1c[nH]c2ccccc12` (stereo unspecified), the growth inhibition in experiment [1] is 2.9%; in experiment [2], -22.2%; in experiment [3], 1.1%; in experiment [4], 20.6%; in experiment [5], -1.75%; in experiment [6], 12.8%.

As to `OCC(Br)CBr` (stereo unspecified), the growth inhibition was 40.9% in experiment [1]; 0.35% in experiment [2]; -3.6% in experiment [3]; -62.6% in experiment [4]; -11.7% in experiment [5]; -4.5% in experiment [6].

Take `CC(=O)[O][Sn]([CH2]C1CCCC1)([CH2]C1CCCC1)[CH2]C1CCCC1`: the growth inhibition in experiment [1] was 99.3% (active); in experiment [2] it was 99.3% (active); in experiment [3], 99.4% (active); in experiment [4] it was 98.9% (active); in experiment [5], 99% (active); in experiment [6], 99.1% (active).

Turning to `Cc1nnc(NC2=NCCO2)s1`, the growth inhibition in experiment [1] was -4.2%; in experiment [2], -5.5%; in experiment [3], -1.6%; in experiment [4], -28.1%; in experiment [5] it was -14.2%; in experiment [6] it was -4%.

As to `COC1=CC(=O)N(C(=O)C(OC(=O)C2CCCN2C(=O)C2CCCN2C(=O)C(C(C)C)N(C)C(=O)C(NC(=O)C(C(C)C)N(C)C)C(C)C)C(C)C)C1Cc1ccccc1` (stereo unspecified) (ξNMe2Val-V[NMeV]PP-X14; configuration not given here), the growth inhibition in experiment [1] is 16.9%; in experiment [2], -21.4%; in experiment [3], -4.25%; in experiment [4], -7.6%; in experiment [5], 28.9%; in experiment [6], -32.6%.

With `COc1cc(C=Nc2ccc(C(=O)O)c(O)c2)ccc1N(CCCl)CCCl`, the growth inhibition in experiment [1] is 60.8%; in experiment [2] it was 15.1%; in experiment [3] it was 65.2%; in experiment [4], 41%; in experiment [5] it was -3.95%; in experiment [6], 48.8%.

With `CC(=O)O[C@H]1CC[C@]2(C)C3=C([C@@H](OO)C[C@H]2C1(C)C)[C@]1(C)CC[C@H]([C@H](C)CCCC(C)C)[C@@]1(C)CC3`, the growth inhibition was 13.1% in experiment [1]; 4.4% in experiment [2]; 14.7% in experiment [3]; 20.9% in experiment [4]; 8.45% in experiment [5]; 25.3% in experiment [6].

In the case of `CCOP(O)(=S)OCC.[Sm]`, the growth inhibition is 1.65% in experiment [1]; -14.6% in experiment [2]; -7.65% in experiment [3]; -43.1% in experiment [4]; -17.9% in experiment [5]; -15.8% in experiment [6].

Turning to `ClC1OC(Cl)(Cl)C(Cl)(Cl)OC1(Cl)Cl` (stereo unspecified), the growth inhibition was 7.7% in experiment [1]; 3.75% in experiment [2]; 35% in experiment [3]; -4.25% in experiment [4]; 18.8% in experiment [5]; 45.9% in experiment [6].

On to `N#Cc1ccccn1`, for which the growth inhibition in experiment [1] is 13.1%; in experiment [2] it was -30.7%; in experiment [3] it was 12.7%; in experiment [4] it was -6.95%; in experiment [5], 3.5%; in experiment [6] it was 5.9%.

For the compound `C/C=C(/C)C(=O)O[C@H]1CCN2CC=C(COC(=O)[C@@](O)([C@H](C)OC)C(C)(C)O)[C@H]12`, the growth inhibition in experiment [1] was -17%; in experiment [2], -15.8%; in experiment [3] it was 3.65%; in experiment [4], 11.6%; in experiment [5], 7.55%; in experiment [6] it was -44.2%.

On to `O=P(O)(O)SP(=O)(O)O.[Mn]`, for which the growth inhibition was -14.7% in experiment [1]; -14.2% in experiment [2]; -1.9% in experiment [3]; -30.2% in experiment [4]; -11.7% in experiment [5]; -16.1% in experiment [6].

Consider `O=C(O)C(O)CO.[Pb]` (stereo unspecified), for which the growth inhibition was -1.95% in experiment [1]; 0.35% in experiment [2]; -2.5% in experiment [3]; 12.4% in experiment [4]; -15.7% in experiment [5]; 9.85% in experiment [6].

For `CCOC(=O)C(Cc1c[nH]c2ccccc12)NC(=O)/C=C/N(CCCl)CCCl` (stereo unspecified), the growth inhibition in experiment [1] is 9.25%; in experiment [2], 9.95%; in experiment [3], 17%; in experiment [4], 0.25%; in experiment [5] it was -14.5%; in experiment [6], 22.2%.

For the compound `O=C1C(Br)=C(N2CC2)C(=O)C(Br)=C1N1CC1`, the growth inhibition in experiment [1] was 96% (active); in experiment [2] it was 88% (active); in experiment [3] it was 90.5% (active); in experiment [4], 79.2% (active); in experiment [5] it was 39%; in experiment [6] it was 97% (active).

Take `C#CCOC(N)=O`: the growth inhibition in experiment [1] is 1.05%; in experiment [2], -15.1%; in experiment [3] it was -7.65%; in experiment [4], -18.6%; in experiment [5], -14.8%; in experiment [6] it was -17.6%.

As to `Clc1cccc2nncc(N3CC3)c12`, the growth inhibition in experiment [1] was 2%; in experiment [2], 23.6%; in experiment [3], -17.2%; in experiment [4], -6.2%; in experiment [5], -9.05%; in experiment [6], 9.25%.
